# Among all 69,000 compounds or so, about 8,600 (12%) showed an effect of 50% or more. The sample holds strong results, similar compounds and a random draw of the others, so the mix is not that of the screen.
# System: Plasmodium berghei
# Assay: Screen against P. berghei liver stage (PbLuc), transformed with Luciferase, at 10uM
# Type: functional, HepG2
# Settings: tested at 10 uM
row,Structure (SMILES),INHIBITION
1,Nc1ncnc2c1ncn2[C@H]1CCN(Cc2ccsc2)CC[C@@H]1O,17.4%
2,Cc1ccc(CN(CCCn2ccnc2)Cc2c[nH]cn2)s1,41.5%
3,Cn1c(Cn2ccnc2)nnc1C1CCN(C(=O)c2ccncc2)CC1,-22.1%
4,O=C(Oc1ccccc1)N1CCC(CNS(=O)(=O)c2cccnc2)CC1,18.2%
5,COCCN1CC(Nc2nc(C3CCCC3)nc3c2cnn3C)CC1=O (stereo not drawn),25.1%
6,O=C1COC2(CCN(c3ncccn3)CC2)CN1Cc1ccccn1,-6.21%
7,CCCc1nc(CN2CCOC(Cn3cccn3)C2)no1 (stereo not drawn),-43.5%
8,CNc1cc(N2CCCC2CNCc2cccc(C(N)=O)c2)ncn1 (stereo not drawn),39.5%
9,Cn1ccn2ncc(C(=O)NCc3cccnc3N3CCCC(O)C3)c12 (stereo not drawn),28.8%
10,CCCn1nc2c(cc1=O)CN(CC(=O)N(C)c1nccs1)CC2,9.56%
11,CCOCC1CN(C(=O)c2cnoc2C)Cc2cn(CC3CC3)nc21 (stereo not drawn),-50.8%
12,Cc1ccc(N2CC[C@@H]3O[C@@H](COCc4cccnc4)CC[C@@H]32)nn1,4.02%
13,COCCNC(=O)Cn1ccc2ccc(F)cc21,17.1%
14,Cn1c(C(N)=O)cc2c1CN(C(=O)C1CC(=O)N(C(C)(C)C)C1)CC2 (stereo not drawn),48%
15,CCc1nc(C2CCCN(C(=O)NC3CC3)C2)no1 (stereo not drawn),-81.1%
16,CCO[C@@H]1CO[C@@]2(CCN(Cc3ccc4c(c3)OCO4)C2)C1,18.6%
17,CS(=O)(=O)N1CCCC(Cc2cnc(Br)cn2)C1 (stereo not drawn),26.7%
18,O=c1oc(-c2ccc(F)cc2)nn1CC1CCCCO1 (stereo not drawn),59.3%
19,O=C(c1ccco1)N1CCO[C@@H]2CNC[C@@H]21,22.2%
20,O=C(NCCNc1ncccn1)C1CCN(C(=O)c2ccoc2)CC1,-2.53%
21,CC(=O)N1CCCCC1c1nc(C)cc(-c2ccccc2C(=O)O)n1 (stereo not drawn),15.9%
22,O=C(CCc1ccc(Cl)cc1)NC1CCN(c2cccc(F)c2)CC1,47.3%

row,Structure (SMILES),INHIBITION
1,CS(=O)(=O)N1C[C@H]2CC[C@@H](C1)N(C/C=C/c1ccc(F)cc1)C2,31.7%
2,CCNC(=O)[C@@H]1C[C@H](N)CN1Cc1ccc2cccc(Cl)c2n1,35.4%
3,CN(C)[C@@H]1CN(Cc2cccnc2)C[C@H]1c1cn(C)c2ccccc12,23.69%
4,O=S(=O)(C1CC1)N1CC[C@@H](OCC2CC2)[C@@H]1Cc1ccncc1,47.5%
5,O=C1CC(c2ccccc2)C2(CCN(CC3CC3)CC2)N1 (stereo not drawn),31.2%
6,C[C@@H]1C(=O)NC[C@H]2CN(Cc3ccc4c(c3)OCO4)C[C@H]21,30.9%
7,CCc1csc(C2CCCN(C(=O)c3cc(Cl)c[nH]3)C2)n1 (stereo not drawn),11.9%
8,O=C(c1ccco1)N1CCCC12CCN(c1ncccn1)CC2,-72.6%
9,CCS(=O)(=O)c1ccccc1N1CCC(N)CC1,31.8%
10,N#Cc1cccc(N2CC3(CCN(C(=O)c4ccnnc4)C3)CC2=O)c1 (stereo not drawn),-13.1%
11,O=C1N(CC2CCCCC2)CCCC1(O)CN1CCc2[nH]ncc2C1 (stereo not drawn),68.8%
12,Cn1c(-c2ccccc2Cl)nc2cc(C(=O)NCCOCCO)cnc21,-50.7%
13,c1cnc(-c2nc(CN3CCCN(Cc4cccs4)CC3)cs2)nc1,39.75%
14,O=C(c1nnn(-c2ccc(F)cc2)n1)N(CCO)Cc1ccccc1,-137%
15,CCCc1nnc(NCCCn2nc(C)c(Cl)c2C)o1,16.1%
16,CC(O)CN1CCN(C(=O)CCOC(C)C)CC1 (stereo not drawn),8.05%
17,CNC(=O)c1cccc(CNC(C)c2ccc(F)cc2N(C)C)c1 (stereo not drawn),66.8%
18,Cc1ccc2c(c1)CN(C(=O)c1cnc(C)cn1)C(CN(C)C)CO2 (stereo not drawn),66.5%
19,CCN1CCO[C@@H]2CN(C(=O)COC3CCCC3)C[C@@H]2C1,0.804%
20,c1cncc(CN2CCC3(CCCN(c4nncs4)C3)C2)c1 (stereo not drawn),-11.6%
21,Cc1c(C(=O)NCCN2C(=O)CCC2=O)sc2ccc(F)cc12,-64.6%
22,Cc1cnc2[nH]c(C(F)(F)F)c(CN3CCSCC3)c2c1,21.1%

row,Structure (SMILES),INHIBITION
1,N#CCCN(Cc1ccco1)C(=O)c1ccc(OCC2CC2)cc1,69.5%
2,Cc1cc(F)c2c(c1)CCCN2S(=O)(=O)c1ncn(C)c1Cl,33.7%
3,Cc1cc(CNC(=O)N(Cc2ccc(F)cc2F)C2CC2)no1,44.1%
4,CCC(=O)N1CCC(Cc2ccccc2-c2ccncc2)(C(=O)NC)C1 (stereo not drawn),6.32%
5,Cc1nn(C(C)C)c(C)c1NC(=O)Nc1cccnc1N1CCCC1,26.9%
6,Cc1cnn(C2CCCN(C(=O)c3cccc4c3OCO4)C2)c1 (stereo not drawn),56.6%
7,O=C(NC1CC1)[C@@H]1CCO[C@@H]2CCN(C3CCOCC3)C[C@@H]21,26.8%
8,COC(=O)CCc1c(C)nn(-c2nc(C)cc(=O)[nH]2)c1C,-12.6%
9,Nc1ccc(C(=O)N2C[C@H]3CC[C@@H](C2)N(Cc2ccccc2)C3)cn1,-20.8%
10,CN(C)C(=O)Cn1c(C2CC2)c(CN2CCOCC2)c2cccnc21,-13.2%
11,COCCc1nc(-c2cnn3c(C)cc(C)nc23)no1,34.6%
12,Cc1nc(CN2CCO[C@@H]3CN(C(=O)CC4CC4)C[C@@H]3C2)cs1,9.63%
13,COc1ccsc1C(=O)NC1CCN(c2cccc(F)c2)CC1,84.1%
14,O=C(CCc1nccs1)N1CCN(c2ncccn2)CC1,26.1%
15,COc1ccc(-c2cc(N)on2)cc1OC,26.3%
16,CCc1c(C)[nH]c(C(C)(N)CC)nc1=O (stereo not drawn),29.7%
17,CC1(c2ncc(CN(CC(=O)O)Cc3ccccc3)cn2)CCCCO1 (stereo not drawn),16.9%
18,Cc1ccc(CN[C@@H]2COC[C@H]2Cc2cc(C)no2)cc1,-22.6%
19,CC(=O)Nc1ccc(CNCC(O)c2ccccc2)cc1 (stereo not drawn),39.7%
20,CC1CN(C)CCN1C(=O)NCCCn1ccnc1 (stereo not drawn),60.1%
21,O=C(Nc1ccccc1C(=O)NCCN1CCOCC1)c1ccco1,38.7%
22,OC1(CN2CCOC(Cn3cccn3)C2)CCCCC1 (stereo not drawn),-37.7%

row,Structure (SMILES),INHIBITION
1,O=C([C@H]1CCCO1)N1CCC2(CC1)C(=O)N(CC1CC1)c1ccccc12,17.4%
2,CC1CCN(S(=O)(=O)c2ccc(C(=O)N3CCSCC3)cc2)CC1,-2.39%
3,O=C(CN1CCc2c(ncn2C2CC2)C1)NC1CCOCC1,5.7%
4,N#Cc1ccc(N2CCC3(CC2)CC(N2CCOCC2)CO3)cc1 (stereo not drawn),73.2%
5,O=c1n(CCNc2cccc3ccccc23)nc2ccccn12,65.2%
6,Cc1cccc(CN2CCc3ncnc(C)c3CC2)n1,6.8%
7,NC(=O)c1cc(C2CCCN(CCCOc3ccc(F)cc3)C2)n[nH]1 (stereo not drawn),14.22%
8,Cn1cncc1-c1nnc([C@H]2CCN(Cc3ccc(CO)o3)C2)o1,-18.2%
9,c1cnnc(N2CCCC(NCc3cccc4c3OCO4)C2)c1 (stereo not drawn),53.7%
10,CCc1cc(NCC(N)=O)nc(N2CCCCC2)n1,32%
11,CCc1noc(CNc2ccc(CC(=O)N3CCSCC3)cc2)n1,28.5%
12,Cc1cc(Nc2cnccn2)cc(C2CCCNC2)n1 (stereo not drawn),19.5%
13,CN(C)CCC1CN(C(=O)c2cccc3c2OCC3)CCO1 (stereo not drawn),-15.1%
14,CCN1CCN(c2ccc(CNC(=O)c3ccc(Cl)o3)cn2)CC1,57.2%
15,CC(NC(=O)CCn1cccn1)c1ccc(-n2ccnn2)cc1 (stereo not drawn),10%
16,O=C(c1ccc(C2CCCN2C(=O)c2ccc[nH]2)s1)N1CCSCC1 (stereo not drawn),-32.2%
17,CCC(=O)N1CCCCC1c1nc(N(C)C)ncc1-c1cc(C)no1 (stereo not drawn),22.5%
18,COCCc1noc(CN2C(=O)OC[C@@H]2C(C)C)n1,55.9%
19,Cc1nnc(CN(C)CC2CCCN2c2cccnn2)o1 (stereo not drawn),19.5%
20,Cc1cc(C)nc(CN(C)c2nc(C3CCCC3)nc3c2cnn3C)c1,0.87%
21,CN(C(=O)C(c1c(F)cccc1Cl)N(C)C)c1nccs1 (stereo not drawn),66.5%
22,CC1=CC[C@@H]2CN(C(=O)c3ccc(-c4cc[nH]n4)cc3)C[C@@H]2C1,-37.1%

row,Structure (SMILES),INHIBITION
1,Cc1cc2ccccc2n1CCC(=O)N1CCN(C)CC1C(N)=O (stereo not drawn),34.9%
2,CC1CN(CCOc2ccccc2C#N)CCN1Cc1nccn1C (stereo not drawn),14.1%
3,CS(=O)(=O)NCc1cncc2c1CCN(C(=O)c1ccccn1)C2,16.4%
4,Cc1nnc2n1CCN(C(C)c1nnc(-c3cccs3)o1)C2 (stereo not drawn),13.5%
5,Nc1nc(Nc2ccccc2)cc(N2CCNCC2)n1,12.5%
6,COCC(=O)Nc1nccn1Cc1ccc(Br)cc1,84.2%
7,O=C(CN1CCCC(c2noc(C3CC3)n2)C1)N1CCCC1 (stereo not drawn),15.6%
8,O=C(NCCCN1CCOCC1)c1ccc(-c2ccccc2)[nH]c1=O,41.4%
9,CC(C)N(C)C(=O)C1CCC2(CCNCC2)O1 (stereo not drawn),27.7%
10,Cn1c2ccccc2c2ncn(CCN3CCOCC3)c(=O)c21,63.6%
11,CCS(=O)(=O)c1ccccc1N1CCC(NC(C)=O)CC1,6%
12,CCn1cc(-c2nn3c(C(F)(F)F)nnc3s2)c(C)n1,4.12%
13,O=C(Cc1ccccn1)N1CCN(C(=O)CC2CCCCC2)CC1,13.6%
14,Cc1ccc(C2CCCN2S(=O)(=O)N(C)Cc2cnccn2)o1 (stereo not drawn),37.9%
15,CCc1cccc(-n2nnc(C(=O)O)c2-c2ccncc2)c1,45.8%
16,c1cnn(Cc2cnc3n2CCN(CC2CCCCC2)C3)c1,59%
17,O=c1oc(-c2ccc(F)cc2)nn1CN1CCN(CC2CC2)CC1,30.6%
18,COc1cc(N(C)Cc2noc(CC(C)C)n2)ncn1,43%
19,CC(C)OCc1ncn2c1CN(Cc1cnn(C)c1)CCC2,-7.24%
20,Cc1ccnc(NC(=O)C2CCN(CCCc3cn[nH]c3)CC2)c1,54.5%
